Compound activity from PubChem BioAssay.
Mot1-301 SUMO – yeast Mot1-301 growth rescue at high temperature, primary screen, SUMOylation pathway inhibitor project, S. cerevisiae, ATP luminescence, 38.5C. S. cerevisiae Mot1-301 growth rescue; percent above DMSO median, 100 means doubled. growth rescue, % at 18.8 µM. 320,000 tested, 1% active. AID 2716, 2010;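 active = every valid replicate shows activation above 250% relative to neutral control wells; inactive = the rest, any valid replicate at or below 250%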
Bfl-1 A1 inh – caspase 3/7 activation in MEF A1-2A-BIM cells, primary screen, A1 inhibitor project, cell-based, luminescence, HTS; Caspase-Glo 3/7 luminescence, 3 h; percent of clofoctol response, vehicle zero; caspase activation, % (test concentration not listed); 330,000 tested, 0.066% active; AID 2462, 2010;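 active = over half of replicate activation scores above 10%, or exactly half above 10 with the replicate mean above 10; inconclusive = replicate mean below 10 yet half the replicates above 10; inactive = over half of replicates below 10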
aDG glyco up – activators of alpha-DG glycosylation, primary screen, uHTS, Pro5-aDG cells, AlphaScreen | 360,000 tested, 0.22% active | alpha-DG glycosylation AlphaScreen (IIH6); 0% Pro5, 100% B10-LARGE cell signal | activation, % at 10 µM;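 active = activation of at least 8% versus controls, or a plate z-score of at least 8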;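 also: Pro5 are CHO cells carrying HIG-tagged alpha-DG that lacks glycosylation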
AI-2 QS modul – Vibrio harveyi AI-2 quorum sensing modulators, primary screen, JMH597 strain, luminescence/OD600 ratio. Vibrio harveyi JMH597 AI-2 luminescence/OD600 ratio, 9 h; active compounds read low; strain lacks LuxN and CqsS sensors; 0 = neutral-control median. activity change, % at 7.5 µM. 300,000 tested, 0.4% active. AID 2094, 2009; in the data active = activity change below about -75%, passing the limit was not always enough; inconclusive = no clear call, values can overlap the other calls;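 also: luminescence divided by OD600 gain over 9 h not by final OD600 alone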
ARNT TACC3 PPI – disruptors of ARNT/TACC3 protein interaction, primary screen, biochemical, AlphaScreen, single concentration | inhibition, % at 9.99 µM | 390,000 tested, 0.66% active | AlphaScreen His-ARNT PAS-B/GST-TACC3 binding, luminescence; TACC3 fragment carries E629A point mutation;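 active = mean inhibition of replicates at least 50% and at least half of replicates each reaching 50%; inconclusive = half or more replicates reach 50% but mean below 50%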
Of the large screens only hits and unclear results are named; the others gave an inactive call. Most compounds without a hit are left out; they make up all but 1.8% or so of the library.

Cc1cc(=O)[nH]c(NN=Cc2cc(Br)ccc2O)n1	ARNT TACC3 PPI 63.8 (no result: Mot1-301 SUMO, Bfl-1 A1 inh, AI-2 QS modul)
O=C(Cc1ccccc1)N/N=C/c1cccs1	none
Cc1ccc(CC(=O)Nc2ccc(S(=O)(=O)Nc3nccc(C)n3)cc2)cc1	none (no result: ARNT TACC3 PPI)
CCOC(=O)c1c(NC(=O)CNCC(O)CO)sc(C)c1C (stereo unspecified)	Mot1-301 SUMO 295
CCOC(=O)C1(C)CCCCCN1C(=O)c1ccco1 (stereo unspecified)	none (no result: Mot1-301 SUMO, Bfl-1 A1 inh, AI-2 QS modul, ARNT TACC3 PPI)
OCC1OC(n2cnc3c(NCCc4ccccc4)ncnc32)C(O)C1O (stereo unspecified)	Mot1-301 SUMO 317
CS(=O)(=O)Nc1ccc(C(=O)NCc2cccnc2)cc1	none
CN(C)S(=O)(=O)c1ccc(C(=O)OCC(=O)NC(=O)NC2CCCC2)cc1	none (no result: AI-2 QS modul)
CCCOc1ccccc1NC(=O)CC1Nc2ccccc2NC1=O (stereo unspecified)	none
CC(=O)N/N=C/c1cc(C(C)C)cc(/C=N/NC(C)=O)c1O	ARNT TACC3 PPI 72.3
CCCOc1ccc(Cc2nn3c(=O)/c(=C/c4ccco4)sc3nc2=O)cc1	ARNT TACC3 PPI 32
c1ccc(N2CCN(c3nc(-c4cccs4)nc4ccccc34)CC2)cc1	Mot1-301 SUMO 825.4 (no result: ARNT TACC3 PPI)
Cc1nc2ccc(S(=O)(=O)NCC(=O)NCCc3ccc(Cl)cc3)cc2s1	none
O=[N+]([O-])c1cccc(S(=O)(=O)Nc2ccc(S(=O)(=O)NCC3CCCO3)cc2)c1 (stereo unspecified)	none (no result: ARNT TACC3 PPI)
Cn1nc(C(C)(C)C)cc1N1C(=O)CCC1(C)C(=O)Nc1ccc2c(c1)OCCO2 (stereo unspecified)	none (no result: Mot1-301 SUMO, Bfl-1 A1 inh, AI-2 QS modul, ARNT TACC3 PPI)
CC(=O)c1ccc(C(=O)Nc2nnc(-c3ccc(Cl)cc3)o2)cc1	AI-2 QS modul inconclusive
CCOC(=O)c1c(-c2cccc([N+](=O)[O-])c2)csc1N	none
Cc1ccc(C2=NNC(=O)C(c3ccc(Cl)cc3)C2)cc1 (stereo unspecified)	AI-2 QS modul -84
CN(C)CCN1C(=O)C(=O)/C(=C(/O)c2ccc(S(=O)(=O)N3CCOCC3)cc2)C1c1ccccc1 (stereo unspecified)	Mot1-301 SUMO 314.5
Cc1ccc(Cl)cc1N1CCN(C(=O)c2noc(C(C)C)c2[N+](=O)[O-])CC1	none
CCc1nnc(SCC(=O)N2CCCc3ccccc32)nc1CC	none
O=C(CNC(=O)c1ccccc1F)Nc1ccncc1	none
Oc1c(Cl)cc(Cl)c2cccnc12	AI-2 QS modul inconclusive (no result: Mot1-301 SUMO, Bfl-1 A1 inh, ARNT TACC3 PPI)
COc1cccc(NC(=O)C2CCN(S(=O)(=O)c3ccccc3)CC2)c1	ARNT TACC3 PPI 47
N#Cc1ccc(COC(=O)c2ccc(N3CCCC3)c([N+](=O)[O-])c2)cc1	none
Cc1ccc(N(C(=O)NC2CCCCC2)C2=NCCCCC2)cc1	none
O=C(O)COc1ccccc1/C=C1\C(=O)Nc2ccc(Br)cc21	Bfl-1 A1 inh 5.3
O=c1[nH][nH]c2c(N=Cc3ccccc3O)ccc(F)c12	ARNT TACC3 PPI 69.0 (no result: Mot1-301 SUMO, Bfl-1 A1 inh, AI-2 QS modul)
O=C(Cc1csc(N2CCOCC2)n1)N/N=C/c1ccc(O)c(O)c1O	none (no result: Mot1-301 SUMO, Bfl-1 A1 inh)
Cc1cc(C)nc(NC(=O)c2ccc(OC(C)C)cc2)n1	Mot1-301 SUMO 284
CCOC(=O)c1sc(=S)sc1SCc1cccc(C(F)(F)F)c1	none
Nc1ccc(CCNc2ncnc3c2ncn3[C@@H]2O[C@H](CO)[C@@H](O)[C@H]2O)cc1	none
Cc1cc(C)c(Cn2ncn(-c3ccc(Br)cc3)c2=O)c(C)c1	none (no result: ARNT TACC3 PPI)
COc1ccc(N(C(=O)c2ccncc2)S(=O)(=O)c2ccccc2)cc1	none
CC(C)NC(=O)N[C@@H]1CC[C@H](CC(=O)NCc2ccc(Oc3ccccc3)cc2)O[C@H]1CO	ARNT TACC3 PPI 45.6 (no result: Mot1-301 SUMO, Bfl-1 A1 inh, aDG glyco up, AI-2 QS modul)
CCCc1c(C(=O)NNc2cccc(Cl)c2)cnn1-c1ccccc1	Mot1-301 SUMO 478.2
Nc1sc(-c2ccccc2)n[n+]1Cc1cccc2cccnc12	AI-2 QS modul -88
Cc1ccc2c(c1)[C@H]1[C@H](CO2)[C@H](c2ccccc2)[C@]2(C)C(=O)Nc3ccccc3C(=O)N12	Mot1-301 SUMO 341 (no result: AI-2 QS modul)
C[C@@H]1CN([C@H](C)CO)C(=O)Cc2cc(NC(=O)CCN3CCOCC3)ccc2O[C@@H]1CN(C)Cc1ccc(Oc2ccccc2)cc1	none (no result: Mot1-301 SUMO, Bfl-1 A1 inh, aDG glyco up, AI-2 QS modul)
COC(=O)N1CCc2c(sc(NC(=O)C3COc4ccccc4O3)c2C(N)=O)C1 (stereo unspecified)	none
CCN(C(=O)COC(=O)CNC(=O)c1ccccc1C)C1=CCCCC1	none (no result: AI-2 QS modul)
CC(C)CC(NC(=O)c1ccc(Cl)cc1)C(=O)OCC(=O)c1ccc2c(c1)NC(=O)CO2 (stereo unspecified)	Bfl-1 A1 inh 15.0
COc1cc2c(cc1OC)CN(CCC(=O)c1ccc(Br)cc1)CC2	none
O=C(NCc1ccccn1)Nc1cccc(NC(=O)NCc2ccccn2)c1	ARNT TACC3 PPI 78
CCCNC(=S)Nc1ccc2nc(-c3ccccn3)c(-c3ccccn3)nc2c1	ARNT TACC3 PPI 57
CSCC[C@H](NC(=O)OC(C)(C)C)C(=O)N/N=C/c1cccc2cccnc12	ARNT TACC3 PPI 62
Cc1ccn(CC(=O)N2CCCC(C(=O)c3cccc4ccccc34)C2)n1 (stereo unspecified)	none
O=C(NCc1ccccn1)C(=O)N/N=C/c1ccccc1O	ARNT TACC3 PPI 64
O=C(c1ccc(COc2ccccc2Cl)o1)N1CCN(Cc2ccc3c(c2)OCO3)CC1	none
Cc1nc(SCC(=O)c2c(N)n(C3CC3)c(=O)[nH]c2=O)[nH]c(=O)c1CCO	none (no result: AI-2 QS modul)
CCc1ccc(C(=O)NNc2ccc(F)cc2)cc1	Mot1-301 SUMO 319
Cc1ccn2c(C(=O)NN=C3CCCCCCC3)c(C)nc2c1	none
O=C1/C(=N\S(=O)(=O)c2cccs2)C([n+]2cccc(Cc3ccccc3)c2)=C([O-])c2ccccc21	aDG glyco up 3.6
Cc1nn(-c2ccccc2)c(Cl)c1CN(C(=O)CCl)c1ccc(Cl)cc1	Bfl-1 A1 inh 6.2
Cc1ccc(S(=O)(=O)N(C)C[C@@H]2OCCCC[C@H](C)Oc3ccc(NS(=O)(=O)c4cn(C)cn4)cc3C(=O)N([C@@H](C)CO)C[C@H]2C)cc1	none (no result: Mot1-301 SUMO, Bfl-1 A1 inh, aDG glyco up, AI-2 QS modul)
CC(=O)c1nnn(-c2ccc(F)cc2F)c1C	none
COc1ccc(CSc2cccc3cccnc23)cc1[N+](=O)[O-]	ARNT TACC3 PPI 45
CCOC(=O)c1c(NC(=O)C2C3C=CC(C3)C2(C)C(=O)O)sc2c1CCCC2 (stereo unspecified)	none
O=C(c1ccc2ccccc2c1)N1CCN(c2ccc(C(F)(F)F)cn2)CC1	Mot1-301 SUMO 316
Cc1ccc(NN2C(=O)C=C(c3ccc(Cl)cc3)C2=O)cc1	Mot1-301 SUMO 571.6, Bfl-1 A1 inh 10.8
CCN1C(=O)[C@H]2[C@@H](c3ccc(-c4ccc(OC)cc4)cc3)N3CCCC[C@@]3(C(=O)OC)[C@H]2C1=O	Mot1-301 SUMO 787.8
O=C(CSc1nncs1)Nc1nnc(-c2ccccc2)o1	ARNT TACC3 PPI 54
COc1ccc(N(C)C(=O)CCC(=O)Nc2ccc3nc(N4CCOCC4)cc(C)c3c2)c(OC)c1	none
CCCC(=O)c1ccc(N2CCN(C(=O)c3ccccc3)CC2)c(F)c1	none
Clc1ccc(NCc2ccsc2)cc1	Mot1-301 SUMO 408.4 (no result: aDG glyco up, ARNT TACC3 PPI)
COc1ccc(NC(=O)Nc2ccc3c(c2)CC(=O)N([C@H](C)CO)C[C@@H](C)[C@@H](CN(C)Cc2ccccc2)O3)cc1	none (no result: Mot1-301 SUMO, Bfl-1 A1 inh, aDG glyco up, AI-2 QS modul)
